# Most compounds without a hit are left out; they make up all but 4.1% or so of the library.
# NALP1 yeast inh – blocks the NALP1 inflammasome reconstituted in yeast; S. cerevisiae NALP1/ASC/caspase-1 growth, X-gal OD620, 72 h; inhibition, % at 10 µM; 280,000 tested, 0.61% active; in the data active = inhibition mostly above about 24%, no sharp cut-off; inactive = mostly below about 32%
# tim23-1 inh – tim23-1 yeast growth inhibition. S. cerevisiae tim23-1 growth, BacTiter-Glo luminescence, 24 h. inhibition, % at 20 µM. 330,000 tested, 1.3% active;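 active = growth inhibition of the mutant yeast at or above 50%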;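 also: temperature-sensitive mutant grown at 25 °C; plate controls were DMSO-treated mutant yeast for no effect and medium wells lacking yeast for full effect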
# tim10-1 inh – inhibits growth of tim10-1 mutant yeast | S. cerevisiae tim10-1 ts strain growth, BacTiter-Glo, 24 h | inhibition, % at 20 µM | 330,000 tested, 2.2% active | AID 463190;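 active = inhibition of at least 40%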;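 also: mutant grown at 25 °C; 0% = DMSO wells with yeast and 100% = wells holding no yeast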
# NALP3 yeast inh – inhibitors of NALP3 inflammasome in yeast | Yeast reconstituted NLRP3/ASC/caspase-1, beta-gal luminescence, 24 h | inhibition, % at 10 µM | 330,000 tested, 0.39% active;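 active = inhibition of 50% or more; inactive = inhibition below 50%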;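 also: plate controls were induced DMSO wells for no effect and uninduced yeast grown without galactose for full effect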
# PfHsp90 set2 – inhibits growth of yeast expressing Plasmodium falciparum Hsp90; S. cerevisiae expressing PfHsp90, BacTiter-Glo ATP, 48 h; yeast lacking PDR1 and PDR3 efflux regulators; inhibition, % at 9.4 µM; 310,000 tested, 0.32% active;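 active = every replicate shows inhibition above about 80%, whatever the replicate mean, limit read from the data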;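 also: 0% = DMSO neutral controls and 100% = 20 µM radicicol positive controls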
# TIM10 inh – growth inhibitors of TIM10 yeast strain | S. cerevisiae TIM10 strain growth, BacTiter-Glo luminescence, 24 h | 330,000 tested, 1.4% active | inhibition, % at 10 µM | AID 463195;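 active = inhibition of 40% or more at the single tested concentration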;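 also: wild-type TIM10 isogenic control strain grown at permissive 25 °C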
# tim10-1 conf – tim10-1 yeast growth inhibition, confirmed. shares compounds with tim10-1 inh. S. cerevisiae tim10-1 ts strain growth, BacTiter-Glo, 24 h. inhibition, % at 20 µM. 7,400 tested, 56% active;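 active = inhibition of yeast growth at or above a set limit in either of two repeat tests at 20 µM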;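 also: tim10-1 mutant grown at permissive 25 °C to find synthetic lethal compounds; 0% = DMSO yeast wells and 100% = medium wells without yeast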
# An asterisk follows results filed as active; · = no result given.
SMILES,NALP1 yeast inh,tim23-1 inh,tim10-1 inh,NALP3 yeast inh,PfHsp90 set2,TIM10 inh,tim10-1 conf
c1ccc(Nc2cccc(Nc3ccccc3)c2)cc1,24,37,54*,16,-76,21,76*
CCCCn1c(/N=C/c2c[nH]c3ccccc23)nc2ccccc21,17,33,41*,27,18,2,22
CC1CCC(=NO)C(=NO)C1 (centres undefined),·,·,·,·,5,·,·
CN(C)CCCN1c2ccccc2CCc2ccc(Cl)cc21,38,22,53*,40,8,17,32*
CC(OC(=O)COc1cccc2c1OC(C)(C)C2)C(=O)Nc1ccc(S(N)(=O)=O)cc1 (centres undefined),·,5,-1,12,·,-4,·
COc1cc2c(cc1NC(=O)COC(=O)[C@@H](NC(=O)c1ccccc1F)C(C)C)oc1ccccc12,22,20,40*,16,6,21,20
CN1CCC(NC(=O)NC2CCCCC2)CC1,25,0,5,-10,-9,4,·
C#CCOc1ccc(C2C(C#N)=C(N)Oc3cc(O)ccc32)cc1 (centres undefined),14,21,22,14,-12,1,·
COc1ccc2cc3cc(C(=O)N4CCCC(C)C4)oc3nc2c1 (centres undefined),7,44,45*,15,4,22,13
Cc1cc(-c2ccc(C)c(S(=O)(=O)N3CCN(c4ccccn4)CC3)c2)on1,13,39,42*,20,-4,18,32*
O=C(N/N=C/c1ccccc1)NC1CCCCC1,16,24,19,13,8,7,·
Nc1ccccc1C(=O)/C=C/c1ccc2c(c1)OCO2,32,46,44*,25,13,32,39*
CCCn1c(NC(=O)c2ccccc2)nc2ccccc21,6,19,24,16,7,4,·
Cn1cc(C(=O)NCCN2CCN(c3cccc(Cl)c3)CC2)c2c3ccccc3n(C)c2c1=O,6,26,46*,15,-47,13,14
COc1cc(C2C(C#N)=C(N)N(N(C)C)C3=C2C(=O)CC(C)(C)C3)ccc1O (centres undefined),-9,2,15,21,1,-6,·
COc1ccc(C(=O)OCC(=O)NCC2CCCO2)c(F)c1 (centres undefined),·,-7,4,11,-20,4,·
Cc1ccccc1COc1ccc(/C=C(\C#N)C(N)=O)cc1,14,11,3,19,18,10,·
COc1ccc(Cl)cc1NC(=O)CSc1nnc(COc2ccccc2)n1C,5,20,46*,11,-34,16,17
O=C(NC1CCC(=O)N(CCSc2ccccc2)CC1)OCc1ccccc1 (centres undefined),4,32,48*,6,-20,18,20
CCOC(=O)Nc1ccc2c(CNC(C)c3ccccc3OC)cc(=O)oc2c1 (centres undefined),14,32,47*,15,-8,15,22
CC(C)NC(=O)CSc1nnc(-c2ccc3ncccc3c2)n1C,·,-1,-8,16,-5,6,·
O=C(COC(=O)c1cc(S(=O)(=O)N2CCOCC2)ccc1F)NCCc1ccc(F)cc1,·,6,1,5,-13,-8,·
N/C(=N\OC(=O)C(c1ccccc1)c1ccccc1)c1ccncc1,·,17,3,15,6,2,·
CCc1c(C)nc2cc(-c3ccc(OC)c(OC)c3)nn2c1N1CCC(C)CC1,-12,15,30,27,-14,31,·
Oc1ccc(Oc2ncc(Cl)cc2Cl)cc1,30,37,40*,36,-1,9,34*
SMILES,NALP1 yeast inh,tim23-1 inh,tim10-1 inh,NALP3 yeast inh,PfHsp90 set2,TIM10 inh,tim10-1 conf
Cc1ccc(C(=O)O/N=C2\CCSc3ccc(C)cc32)cc1,·,37,40*,-7,·,29,33*
O=S(=O)(NC1CC1)c1ccc(Br)cc1N1CCC[C@H]1CO,·,·,·,·,-11,·,·
O=C1C=C(c2ccccc2)C(c2ccccc2)C1O (centres undefined),·,·,·,·,-35,·,·
COC(=O)c1ccccc1NC(=O)CSc1nc(O)cc(=O)n1C1CCCC1,6,17,46*,11,22,5,24
CCOC(=O)c1cnc2ccc(C)cc2c1Nc1ccc(N2CCOCC2)cc1,·,-17,41*,17,-15,15,26
CN(C(=S)Nc1ccc(Oc2ccccc2)cc1)C1CCCCC1,·,21,40*,30,-2,27,19
OC1(C#Cc2c(-c3ccsc3)oc3ccc(N4CCOCC4)cc23)CCCCC1,·,31,41*,-1,-37,24,5
S=C(Nc1ccccn1)NC1CCCCC1,33,37,40,17,-27,9,6
C=CCn1nc([N+](=O)[O-])nc1Sc1cccc2cccnc12,14,41,52*,-4,3,16,37*
Cc1cc(C)c2nc(N3C(=O)C(O)=C(C(=O)c4ccco4)C3c3cccc(O)c3)sc2c1 (centres undefined),·,25,12,12,-3,15,·
O=C1C2C3CCCC3=C3CCCC3C2C(=O)N1c1ccc(Cl)cc1 (centres undefined),10,39,42*,-4,10,16,31*
O=C(c1ccc(Cl)cc1)[C@@H]1[C@@H]2C(=O)N(c3ccccc3)C(=O)[C@@H]2C2c3ccccc3C=NN21 (some centres undefined),34,41,40*,-7,-12,15,23
CCN(CC)CCN(C(=O)c1ccc2c(c1)OCCO2)c1nc2ccc(C)cc2s1,14,15,44*,22,8,20,27
Cc1cc(CNC(=O)c2cccc(OC3CCN(S(=O)(=O)N(C)C)CC3)c2)on1,13,7,11,-9,0,8,·
O=c1c2[nH]c3ccc(F)cc3c2nc2n1CCS2,8,19,46*,6,-16,26,40*
Cc1ccc(-c2nnc(N3CCC(C)CC3)c3ccccc23)cc1C,-5,48,19,21,0,4,·
Cc1cc(C)cc(C(=O)NCC(=O)N2CCC(C(N)=O)CC2)c1,·,-1,-4,7,6,3,·
CCOC(=O)N1CCC(NC(=O)CCN2C(=O)C3C4C=CC(C4)C3C2=O)CC1 (centres undefined),-18,20,9,6,9,0,·

# Screening results from PubChem.
